Source: PubChem BioAssay
Tb PFK inh: qHTS Assay to Find Inhibitors of T. brucei phosphofructokinase; ATP-dependent 6-phosphofructokinase (Trypanosoma brucei brucei), O15648; T. brucei PFK, ADP-Glo luminescence; Potency, µM (series often up to 57.5 µM), usual class: inhibitors; hit rate 0.17% among 330,000; AID 485367, 2010; further: nearly all actives have a fitted effect of over 60% in size
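Compounds were pin-transferred as a titration series up to 57 uM into substrate buffer (0.5 mM F6P, 0.1 mM ATP, pH 8.0), then 1.25 nM PFK was added and reactions ran 45 min before ADP-Glo detection.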
VDR inh: Inhibitors of the vitamin D receptor (VDR): qHTS | Vitamin D3 receptor (Homo sapiens), P11473 | VDR-SRC2-3 peptide fluorescence polarization, 2 h | Potency, µM, most hits filed as inhibitors | hit rate 0.93% among 400,000 | AID 504847, 2011
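Fluorescence polarization assay of small-molecule disruption of VDR binding to coregulator peptide SRC2-3. Compounds and controls pin-transferred, then read after 2 h incubation at ambient room temperature.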
Pin1 inhibitor: qHTS Assay to Find Inhibitors of Pin1; Pin1 FP peptide displacement, HiFluor488, 10 min; Potency, µM (series often up to 115 µM), actives largely listed as inhibitors; AID 504891, 2011; hit rate 0.009% among 390,000; active means well fitted inhibition curve with a large enough effect in the polarisation, with a control signal flat, not every such curve was filed as active; inconclusive means small, poorly fitted or top-dose-only effect, or effect the other way, or a change in a side signal; inactive means no such curve, though single readings can be large or run the other way; the % refers to the polarisation
Target sequence (Q13526 whole entry, looked up): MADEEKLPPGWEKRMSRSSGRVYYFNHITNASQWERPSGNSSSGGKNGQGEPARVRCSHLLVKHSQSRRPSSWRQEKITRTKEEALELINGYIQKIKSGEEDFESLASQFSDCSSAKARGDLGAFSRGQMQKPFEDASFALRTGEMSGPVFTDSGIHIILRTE
PGK inhibitor: qHTS Assay to Find Inhibitors of Phosphoglycerate Kinase; Phosphoglycerate kinase, glycosomal (Trypanosoma brucei brucei), P07378; PGK/GAPDH coupled, Kinase-Glo luminescence, 60 min; Potency, µM (highest dose often 57.5 µM), hits mostly inhibitors; hit rate 0.043% among 380,000; AID 602233, 2012; further: nearly all actives have a fitted effect of over 60% in size
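Luminescent ATP detection (Kinase-Glo Plus) follows a 60-minute room-temperature incubation, with wells lacking PGK as controls. Buffer: 100 mM TEA (pH 7.6), 5 mM MgCl2, 0.01% Tween-20. Coupling enzyme GAPDH (100 nM final) supplies unstable 1,3-BPG in-well.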
GLS inhibitor: qHTS for Inhibitors of Glutaminase (GLS); GLS enzymatic activity, qHTS titration; hit rate 0.21% among 410,000; Potency, µM (doses to about 45.5 µM), hits mostly inhibitors; Glutaminase kidney isoform, mitochondrial (Homo sapiens), O94925; AID 624170, 2012
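Glutamate formation by hKGA was monitored fluorometrically using coupled glutamate oxidase, HRP and Amplex Red. Substrate was added as 1 mM L-glutamine solution; incubation was 30 min at RT after an initial read.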
Numbers stand for hits; n = inactive; u = inconclusive; x = no result shown; ! = not active in a repeat. In the library only some 1.1% were active in any assay of this set; here they are far more common. Unless noted, the call rests on the fitted dose curve; in most records, active means well fitted curve in the direction sought with a large enough effect; inconclusive means small, poorly fitted or top-dose-only effect, or another doubt; inactive means no such curve, though single readings can be large; an effect the other way counts as inactive or inconclusive.

SMILES | Tb PFK inh | VDR inh | Pin1 inhibitor | PGK inhibitor | GLS inhibitor
CC(C)C[C@@H](CNCC(=O)[C@H](Cc1c[nH]c2ccccc12)NC(=O)c1[nH]cnc1C(=O)N[C@@H](C)CN)NC(=O)c1nc[nH]c1C(=O)N[C@@H](C)C(=O)O | x | n | u | n | n
COc1ccc(NC(=O)CSc2nnc(C3CC3)n2C)cc1 | n | 28µM | n | n | u
COc1ccc(-c2coc3cc(O)ccc3c2=O)c(OC)c1O | x | n | x | x | x
O=S(=O)(NCc1cc(-c2ccccc2Cl)no1)c1ccc(Cl)cc1 | n | 18µM | n | n | u
CCOc1ccc(CCNC(=O)c2ccc(-c3nc(COc4ccc(C)cc4)c(C)o3)cc2)cc1 | x | n | n | n | n
CC1(C)CC(=O)C(=Cc2cn(-c3ccccc3)nc2-c2ccccc2)C(=O)C1 | x | u | n | n | u
O=C(C(Cc1ccccc1)n1cccc1)N1CCN(c2ccccc2)CC1 (stereo unspecified) | n | n | n | n | n
O=C1NN(c2ccccc2)C(=O)/C1=C\c1coc2ccc(O)cc2c1=O | n | 22.4µM | u | n | n
CN(Cc1ccco1)c1ncnc2ccc(-c3ccccc3C(F)(F)F)cc12 | x | 31.6µM | x | x | x
COc1ccc(-c2ccnc3cc(C(=O)O)nn23)cc1 | n | n | u | n | u
CC(C(=O)Nc1ccc(C(=O)O)c(O)c1)N1C(=O)/C(=C\c2ccco2)SC1=S (stereo unspecified) | u | n | u | u | 17.8µM
CCOC(=O)N1CCN(C(=O)CN2C(=O)/C(=C\c3cccc(OC)c3)SC2=S)CC1 | x | n | n | x | x
CCOC(=O)c1c[nH]c2c(C)ccc(Cl)c2c1=O | n | 79µM | n | n | u
CN(Cc1ccco1)c1cc(-c2ccccc2Cl)ncn1 | x | 44.7µM | x | x | x
COc1ccccc1/C=C1/C(=O)ON=C1C | n | 50.1µM | n | n | n
O=C(CN1CCN(C(=O)c2ccco2)CC1)Nc1ccc(F)cc1F | n | n | n | n | n
CC1(C)CC(=O)c2c(O)cc(OCC(=O)Nc3ccc(CCO)cc3)cc2O1 | n | n | n | n | n
CCOc1cc(N2CCOCC2)c(OCC)cc1NC(=O)c1cccc(N(C)C)c1 | n | n | n | n | n
CCN(CC)CCCNC(=O)CCC(=O)NNc1nc2ccccc2c2nc(C)nn12 | n | 79µM! | n | n | n
CC(C)c1nnc(SCC(=O)N2CCc3ccccc32)n1N | n | 79µM | n | n | n
CCN(CC(=O)Nc1c(F)cccc1F)C(=O)/C=C/c1ccc2ccccc2n1 | u | n | x | u | 10µM
CCCC(=O)C1=C(c2cccc(OC)c2)N(C(=O)CCC)n2c(C)nnc2S1 | x | n | n | n | n
O=C(OCC(=O)N1N=C(c2ccc(Cl)cc2)CC1c1ccco1)c1ccco1 (stereo unspecified) | n | n | n | n | n
COc1ccc(CN(CC(O)COCc2ccccc2)S(=O)(=O)c2ccccc2Br)cc1OC (stereo unspecified) | n | n | n | n | n
Nc1ncnc2c1CN(Cc1ccccc1)CC2 | x | n | n | n | n
SMILES | Tb PFK inh | VDR inh | Pin1 inhibitor | PGK inhibitor | GLS inhibitor
O=C(COC(=O)C1CC2CCCC(C1)C2=O)Nc1cccc(F)c1 (stereo unspecified) | n | n | n | n | n
Cn1cnc([N+](=O)[O-])c1S(=O)(=O)c1ccc(Cl)cc1 | n | 50.1µM | n | n | n
O=C(COC(=O)c1cccc(F)c1)Nc1cccc(S(=O)(=O)N2CCCCC2)c1 | x | x | x | n | n
COC(=O)C(N)CS (stereo unspecified) | x | 17.8µM | x | x | x
Cc1cc(C)c2nc(N3C(=O)C(O)=C(C(=O)c4ccco4)C3c3cccc(O)c3)sc2c1 (stereo unspecified) | n | 79µM | n | n | n
Cc1ccc(O)c(NC(=O)c2nc3nc(C)cc(C(F)F)n3n2)c1 | x | n | n | n | n
CN(C)c1ccc(-c2nc(-n3ccnc3)c3ccccc3n2)cc1 | x | 25µM | x | x | x
COc1ccc(/C=C2/CCCC(CN(C)C)C2=O)cc1 (stereo unspecified) | x | u | n | n | n
Cc1ccc(C)n1-c1ccc(C(=O)O)cc1 | 10.7µM | x | x | x | x
